Sampled rows, rich in hits. Any-hit rate of the full collection: about 1%.
Eya2 inh: inhibitors of human Eya2 phosphatase activity | recombinant Eya2, OMFP fluorescence dephosphorylation (OMFP is methylfluorescein phosphate) | Potency, µM (highest dose often 76.9 µM), without a hit: top-dose activity, negative = inhibition, hits mostly inhibitors | 330,000 compounds, 0.006% hits | O00167
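Eya2 protein (added as 0.2 uM solution) was preincubated with compound for 10 min at ambient temperature in 50 mM HEPES pH 7.5, 50 mM NaCl, 5 uM MgCl2, 0.05% BSA, 1 mM DTT. OMFP (added at 50 uM) then reacted 10 min; fluorescence read at 485/525 nm.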
USP2a block: USP2a (human) protease inhibition | O75604 | USP2 core, Ub-CHOP2 coupled fluorogenic reporter, 485/531 | Potency, µM (doses to about 38.3 µM), for the others: top-dose activity change, negative = inhibition, actives largely listed as inhibitors | 330,000 compounds, 0.01% hits | AID 463254;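 note: plate controls were DMSO wells for no effect and full inhibition by NEM control for full effect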
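Deubiquitinase activity read as fluorescence (485/531 nm) after Ub-CHOP2 cleavage activates the enterokinase reporter on its substrate; USP2 core 10nM, Ub-CHOP2 and substrate 25nM each, 30min compound preincubation then 60min RT; data normalized to NEM, curves fitted.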
TrxR1 substrate: substrates of rat thioredoxin reductase 1; O89049; purified TrxR1 substrate turnover, NADPH consumption readout; Potency, µM (series often up to 114 µM), inactives show at the highest dose activity change, negative = substrate turnover; 390,000 compounds, 0.01% hits; AID 588456; note: nearly all actives have a fitted effect of over 50% in size
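Rat TrxR1, dispensed at 90 nM, was prereduced with 400 uM NADPH (final) for 5 min at ~22 deg C, then incubated with compound 15 min before 400 uM selenite. A first-read NADPH fluorescence drop versus no-compound background flagged substrates.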
GALK inhibitor: galactokinase (human) inhibition; Potency, µM (doses to about 57.5 µM), for the others: top-dose activity change, negative = inhibition, most hits filed as inhibitors; 270,000 compounds, 0.007% hits; Purified GALK, Kinase-Glo residual ATP luminescence; P51570; AID 1868
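Quantitative HTS: GALK 5 nM, ATP 35 uM, galactose 100 uM, 1 h room temperature, then luciferase-based ATP detection.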
RGS4 inhibitor: human RGS4 inhibition; AID 504845; Potency, µM (doses to about 114 µM), for the others: top-dose activity change, negative = inhibition, most hits filed as inhibitors; P49798; 390,000 compounds, 0.039% hits; Transcreener GDP fluorescence polarization, RGS4-accelerated GTP hydrolysis; note: nearly all actives have a fitted effect of over 75% in size
Target sequence (P49798 whole entry, looked up): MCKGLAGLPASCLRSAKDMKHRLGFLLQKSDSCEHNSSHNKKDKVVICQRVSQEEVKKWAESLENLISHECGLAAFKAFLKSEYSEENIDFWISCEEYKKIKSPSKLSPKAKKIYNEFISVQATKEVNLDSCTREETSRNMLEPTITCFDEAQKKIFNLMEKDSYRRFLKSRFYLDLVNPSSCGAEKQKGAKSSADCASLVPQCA
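MLSMR compounds (23 nl, pin-transferred) preincubated 10 min at room temperature with a 500nM (2x) first reagent, then RGS4 at 900nM (2x) plus Transcreener GDP mix added; fluorescence polarization (620/688 nm) read before and after 90 min at 30 °C.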
rTrxR1 inhibitor: inhibitors of rat thioredoxin reductase 1. Potency, µM (series often up to 114 µM), for the others: at the highest dose activity change, negative = inhibition, hits mostly inhibitors. O89049. recombinant rTrxR1, NADPH fluorescence consumption, selenite substrate. 390,000 compounds, 1% hits; note: nearly all actives have a fitted effect of over 65% in size
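Rat TrxR1 (90 nM in the dispensed reagent) was pre-reduced with 400 uM NADPH for 5 min at room temperature, then incubated with compound for 15 min. After 400 uM selenite was added, NADPH fluorescence (Ex 340/Em 450 nm) was followed for 8 min.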
* marks the source's active call; other numbers are inactive results; ? = inconclusive; nt = no result given; [ ] = dose if it differs, or a comment. Calls come from the whole dose curve; as a rule, active = well fitted curve in the direction sought with a large enough effect; inconclusive = small, poorly fitted or top-dose-only effect, or another doubt; inactive = no such curve, though single readings can be large; an effect the other way counts as inactive or inconclusive. Unless noted, % is set by controls: 0 for no effect and ±100 for the full control effect; potency is the fitted concentration of half-maximal effect.

SMILES	Eya2 inh	USP2a block	TrxR1 substrate	GALK inhibitor	RGS4 inhibitor	rTrxR1 inhibitor
COc1ccccc1NC(C)C(=O)c1c[nH]c2ccccc12 (stereo not drawn)	nt	nt	-5.0%	nt	nt	-0.9%
COC1=C2C[C@H](C)C[C@H](OC)[C@@H](O)[C@@H](C)C=C(C)[C@H](OC(N)=O)[C@@H](OC)C=CC=C(C)C(=O)NC(=CC1=O)C2=O	nt	nt	-1.4%	nt	-48.4%	50.1µM*
CCOc1ccc(CNC(=O)CSc2c3c(nc4cc(Cl)ccc24)CCCC3)cc1	nt	nt	-2.1%	nt	-9.3%	4.0%
Cc1c(S(=O)(=O)c2ccccn2)c(N)n(Cc2cccc(Cl)c2)c1C	-0.1%	0.1%	3.5%	0.3%	-9.8%	20µM*
O=Cc1ccc(N2CCOCC2)cc1	nt	nt	-10.3%	nt	nt	-3.0%
Cc1cc(C)c2nc(NC(=O)C3CC(=O)N(Cc4ccco4)C3)sc2c1 (stereo not drawn)	-16.9%	1.1%	-14.4%	-3.2%	5.3%	12.6%[57.1 µM]
CC(=O)n1cc(N(C(=O)CCl)c2ccc(Cl)cc2)c2ccccc21	-0.4%	1.3%	-3.4%	-1.9%	3.1%	0.708µM*
CC(C)(C)n1ncc2c(=O)n(Cc3ccc(Cl)cc3F)cnc21	nt	nt	10.9%	nt	nt	24.3%
CC[n+]1c(/C=C/C=C2/N(C)c3ccccc3C2(C)C)sc2ccccc21	12.1%	nt	7.6%[57.1 µM]	nt	21.2µM*	7.9%[57.1 µM]
CCOC(=O)C1=C(C)NC(=S)NC1c1ccco1 (stereo not drawn)	-1.1%	-0.6%	-4.6%	7.4%	?	50.1µM*
COc1cc(/C=C/[N+](=O)[O-])ccc1OCc1cccc(C(=O)O)c1	7.1%	?	-11.8%	-3.1%	?	31.6µM*
O=C(COC(=O)/C=C/c1ccco1)Nc1ncc(C(F)(F)F)cc1Cl	0.8%	6.7%	-15.9%[57.1 µM]	1.3%	-27.3%	?
O=C(/C=C/c1ccccc1)Nc1cccnc1Cl	1.2%	0.9%	-8.0%	-3.4%	-8.4%	13.7%[57.1 µM]
Cc1cccc(NC(c2ccc(C)s2)c2ccc3ccc(C)nc3c2O)n1 (stereo not drawn)	4.9%	0.3%	-5.4%	2.0%	-42.1%	70.8µM*
CC/C(=C/c1ccccc1OC)c1cc(-c2ccccc2)cc2oc3ccccc3c12	nt	nt	77.3%	nt	nt	85.7%
O=C1c2oc3ccccc3c(=O)c2C(c2cccs2)N1CCCN1CCOCC1 (stereo not drawn)	-17.9%	3.6%	-7.5%	0.5%	-37.4%	39.8µM*
CCCCn1c(SCC(=O)Nc2sc3c(c2C(N)=O)CCC3)nnc1-c1ccccc1	nt	nt	11.1%[57.1 µM]	nt	?	35.5µM*
CC(=O)Nc1cccc(NC(=O)CSc2ccc(-c3ccco3)nn2)c1	4.1%	-0.6%	-4.1%	-2.3%	-17.4%	56.2µM*
COc1ccc(C2C(C(=O)/C=C/c3ccco3)=C(O)C(=O)N2CCN2CCOCC2)cc1 (stereo not drawn)	10.5%	2.4%	-2.2%[57.1 µM]	-1.9%	-18.3%	-82.5%
CC(C)(C)c1ccc(C(=O)Nc2ccc(C=C(C#N)C#N)cc2)cc1	-8.0%	-0.4%	-6.6%	-2.6%	?	3.16µM*
COc1ccc2nccc(/C=C/c3ccc(N(C)C)cc3)c2c1	nt	nt	3.1%	nt	nt	8.7%[0.0914 µM]
O=C1CC(N2CCC(Cc3ccccc3)CC2)C(=O)N1CCc1ccccc1 (stereo not drawn)	-6.6%	-1.1%	0.5%	3.1%	20.1%	31.6µM*
O=C1C2C3C=CC(CO)(O3)C2C(=O)N1c1ccc(-c2ccccc2)cc1 (stereo not drawn)	3.8%	0.6%	nt	3.0%	nt	nt
CC(=O)Oc1ccc(N2C(=O)C3C4C=CC(O4)C3C2=O)cc1 (stereo not drawn)	4.8%	0.3%	13.0%	5.2%	?	5.62µM*
Cc1ccc(C)c2c(/C=C/c3ccc(N(C)C)cc3)ccnc12	nt	nt	-3.4%	nt	nt	-13.0%
NC(=O)c1ccc(-n2c(CCC(=O)O)ccc2-c2cccs2)cc1	-3.4%	0.0%	-3.1%[57.1 µM]	-0.3%	-37.9%	-25.8%[57.1 µM]

Screening data as filed in PubChem BioAssay.
